# Measured values: PubChem BioAssay (NCI)
# This is part of a sample that, as a whole, favours compounds with a hit. Of some 83,000 tested, about 20% had one in any assay.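 Assay: single dose, 48 h. Readout: percent growth (0 = no net growth; negative = cell death). Active: <10.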 Values without a mark were called inactive. The source made the active and inactive calls.
# System: MDA-MB-468 breast
# Test: NCI-60 one-dose screen, 48 h (100 = growth as untreated, 0 = no growth, -100 = all killed)
# Conditions: 10 µM unless noted
row,SMILES,growth
1,O=S(=O)(Oc1ccc(-c2nnc(Nc3ccccc3)s2)cc1)C(F)(F)C(F)(F)C(F)(F)C(F)(F)C(F)(F)C(F)(F)F,99.8%
2,Cc1ccc(S(=O)(=O)Nc2cccc3[nH]c(C(F)(F)F)nc23)cc1,5.86% (active)
3,CCCCn1c(=O)c(C2CNC(=O)c3ccccc3N2)cc2ccccc21 (stereo unspecified),107%
4,CCOC(=O)/C(=C/c1ccc(OC)cc1)N(CC)CC,106%
5,Cc1ccc(C2(C)NC(=O)N(CC(=O)Nc3cccc(C)c3)C2=O)cc1 (stereo unspecified),89%
6,O=C(/C=C/c1ccc([N+](=O)[O-])o1)NNC(=O)c1cc2ccccc2cc1O,6.09% (active)
7,Nc1cc(Br)c(-c2nnc(CCC(=O)c3nc4ccccc4[nH]3)o2)c(Br)c1,16.9%
8,Cn1cc(-c2nnc(N)nc2-c2c[nH]c3ccc(F)cc23)c2cc(Br)ccc21,-33.4% (active)
9,COc1ccc(S(=O)(=O)n2c3ccccc3n3ncc(-c4nnc(C)o4)c23)cc1,-19.5% (active)
10,COc1cc(Nc2cc(O)c3c(=O)cc(-c4ccccc4)oc3c2)cc(OC)c1,11.7%
11,Nc1ccc(C(=O)c2ccc(N)c(Br)c2)cc1Br,-0.913% (active)
12,N[C@@H](Cc1cn(-c2ccnc3ccccc23)nn1)C(=O)O,108%
13,COCCOC(C)C(/C=N/NC(N)=S)=N/NC(N)=S (stereo unspecified),7.98% (active)
14,C[C@@H]1O[C@@H](O[C@@H]2C[C@H](c3ccc4c(c3O)C(=O)C3=C(C4=O)[C@@]4(O)C(=O)C[C@](C)(O)C[C@@]4(O)C=C3)O[C@H](C)[C@H]2O)CC[C@@H]1O[C@H]1C[C@@H](O)[C@H](O)[C@@H](C)O1,106%
15,Cc1ncc(-c2ccnc(Nc3ccc(S(C)(=O)=O)cc3)n2)n1C(C)C,-48.8% (active)
16,CC/C(=C(\c1ccccc1)c1ccc(OCCNC)cc1)c1ccccc1,-97.7% (active)
17,NS(=O)(=O)c1cc(C2(O)NC(=O)c3ccccc32)ccc1Cl (stereo unspecified),102%
18,O=C(/C(=N/O)c1ccccc1)c1ccccc1,93.1%
19,COCCOCCOCc1n(Cc2ccc3ccccc3n2)c2ccccc2[n+]1Cc1ccc2ccccc2c1,-50.1% (active)
20,N#C/C(=N\Nc1ccc(Cl)cc1)C(=O)Nc1cc(-c2ccccc2)nn1-c1ccccc1,7.6% (active)
21,Cc1nn(-c2ccccc2)c(Cl)c1/C=C(/NC(=O)c1ccccc1)c1nc2ccccc2[nH]1,113%
22,CC(=O)n1c(-c2ccc(Cl)cc2)nc2c(c1=O)C(c1ccc(Cl)cc1)c1sc3c(Cl)cccc3c1O2 (stereo unspecified),5.06% (active)
23,O=C1N=C(N2CCOCC2)S/C1=C\c1cn(-c2ccccc2)nc1-c1ccccc1,83.3%
24,CCN(CC)CCOc1cccc2c1C(=O)c1ccccc1C2=O,91.4%
25,C=CCn1c(C)nc2ccc(Nc3nc(Nc4ccc(F)cc4)nc4ccccc34)cc21,49.3%
26,O=C(N/N=C/c1cccs1)c1[nH]c2ccc(Br)cc2c1-c1ccccc1,-8.42% (active)
